# Results filed as inconclusive are left out. The source made the active and inactive calls. Unless noted, no rule for the calls is given here.
# Tests used:
# [1] = qHTS profiling of the MIPE4 collection as inhibitors of Plasmodium falciparum (DD2) proliferation (AID 743345); details: P. falciparum Dd2 in erythrocytes, SYBR Green DNA, 72 h; at 28.5 µM (top of the series) unless noted
# Summary of the method: (§1)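 Parasite DNA was quantified by SYBR Green I fluorescence (ex 485, em 535 nm) after overnight lysis in saponin/Triton buffer at room temperature. Cultures at 0.3% parasitemia and 2.5% hematocrit were first exposed to compound for 72 h at 37 C; signals were normalised to artemisinin (0.29 uM) and vehicle wells.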
# [2] = qHTS profiling of the MIPE4 collection as inhibitors of Plasmodium falciparum (DD2) proliferation (Rep 2) (AID 743346); details: P. falciparum Dd2 in erythrocytes, SYBR Green DNA, 72 h; at 28.5 µM (top of the series) unless noted
# Summary of the method: as §1
# [3] = qHTS profiling of the MIPE4 collection as inhibitors of Plasmodium falciparum (HB3) proliferation (AID 743347);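 also: plate controls were DMSO vehicle wells for no effect and artemisinin wells for full effect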; details: P. falciparum HB3 in erythrocytes, SYBR Green DNA, 72 h; at 28.5 µM (top of the series) unless noted
# Summary of the method: as §1
# [4] = High-throughput drug toxicity screening in the BPDCN cell line Gen2.2 (AID 1224824); details: Gen2.2 BPDCN cells; at 45.8 µM (top of the series) unless noted;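 also: cells exposed to compounds for 48 h before reading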
# Summary of the method: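 Readout is ATP luminescence from Gen2.2 cells after two days of drug exposure in serum-containing medium at 37 °C. Values express percent activity, with vehicle defining full signal and 9.2 uM bortezomib defining zero.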
# [5] = High-throughput drug toxicity screening in the BPDCN cell line Cal-1 (AID 1224825); details: Cal-1 BPDCN cell viability, qHTS; at 45.8 µM (top of the series) unless noted
# Summary of the method: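 CellTiter-Glo luminescence after 48 h compound exposure; percent activity scaled with DMSO as 100% and bortezomib (9.2 uM final) as 0%. Cal-1 cells seeded at 500/well in RPMI, 10% FBS, no phenol red.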
# [6] = qHTS assay for measurement of the activity of small molecule inhibitors on Zika virus induced Caspase-3 activity in human iPSC derived neural progenitor cells (hNPCs) (AID 1224857; active = well fitted inhibition curve with a large enough effect; also: % of control where 0% means no effect; nearly all actives have a fitted effect of over 65% in size)
# Summary of the method: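 Human iPSC-derived neural progenitor cells pretreated 1 hr with compounds, then infected with Zika virus (2 FFU/cell) for 6 hours at 37 C. Caspase-3/7 measured by Caspase-Glo luminescence; % inhibition calculated from induction scaled to uninfected (0%) and infected (100%) wells.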
# [7] = qHTS Screen of the MIPE 4.0 Collection Against Ewings Sarcoma (RDES) (AID 1259252; active = well fitted inhibition curve with a large enough effect; also: nearly all actives have a fitted effect of over 35% in size; also: potency is read from the fitted curve at half-maximal effect)
# Summary of the method: (§2)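 Log-phase cells in RPMI with 5% FBS attached for 4 h, then received compounds as a titration for 48 h at 37C, 5% CO2. Viability was read by CellTiter-Glo luminescence and normalized to DMSO and no-cell wells.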
# [8] = qHTS Screen of the MIPE 4.0 Collection Against Ewings Sarcoma (TC71) (AID 1259253; active = well fitted inhibition curve with a large enough effect; also: nearly all actives have a fitted effect of over 40% in size; also: potency is read from the fitted curve at half-maximal effect)
# Summary of the method: as §2
# [9] = qHTS Screen of the MIPE 4.0 Collection Against Ewings Sarcoma (EW8) (AID 1259255; active = well fitted inhibition curve with a large enough effect; also: nearly all actives have a fitted effect of over 35% in size; also: potency is read from the fitted curve at half-maximal effect;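 as to viability: 100% = DMSO-treated cells and 0% = medium-only wells without cells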)
# Summary of the method: as §2
# [10] = qHTS profiling of the MIPE4 collection as inhibitors of Plasmodium falciparum (3D7) proliferation (AID 743344);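 also: scaled between DMSO vehicle wells and 0.29 µM artemisinin as full inhibition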; details: P. falciparum 3D7 in erythrocytes, SYBR Green DNA fluorescence, 72 h; at 28.5 µM (top of the series) unless noted
# Summary of the method: as §1
# [11] = qHTS assay for measurement of the activity of small molecule inhibitors on Zika virus induced Caspase-3 activity in human astrocytoma cells (AID 1224859; active = well fitted inhibition curve with a large enough effect;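 also: plate controls were ZIKV-infected untreated cells for no effect and uninfected cells for full effect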)
# Summary of the method: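 SNB-19 astrocytoma cells, 250/well, pretreated 1 h with compounds, then Zika virus at 2 FFU/cell for 6 h at 37 C; Caspase-Glo 3/7 luminescence after 30 min; percent inhibition normalised to uninfected and infected controls.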
Structure (SMILES),"parasite growth remaining, % of DMSO control (lower = more inhibition) [1]","parasite growth, % of control (lower = inhibition) [2]","growth, % of control [3]","cell viability, % of control (lower = more cytotoxic) [4]",viability (% of control) [5],Potency [6],Potency [7],Potency [8],Potency [9],"parasite growth, % of DMSO control [10]",Potency [11]
CN[C@@H]1C[C@H]2O[C@@](C)([C@H]1OC)n1c3ccccc3c3c4c(c5c6ccccc6n2c5c31)C(=O)N[C@H]4O,6.48%,14.9%,3.74%,13%,4.51%,inactive,935 nM (active),209 nM (active),418 nM (active),,
O=C(CN1C(=O)C2(CCCC2)NC[C@H]1c1cc(F)cc(F)c1)Nc1ccc2c(c1)C[C@@]1(C2)C(=O)Nc2ncccc21,,26.1%,,124%,107%,,inactive,inactive,inactive,26%,
C=C(C)[C@@H]1CC[C@]2(C)CC[C@]3(C)[C@H](CC[C@@H]4[C@@]5(C)CC[C@H](O)C(C)(C)[C@H]5CC[C@]43C)[C@@H]12,92%,73.8%,37.4%,162%,121%,,inactive,,inactive,44.1%,inactive
CC(Oc1ccc(O)cc1)(P(=O)(O)O)P(=O)(O)O,101%,64.2%,98.7%,123%,107%,,inactive,inactive,inactive,64.8%,inactive
C=CC(=O)Nc1cc(NC(=O)c2ccc(C)c(NC(=O)c3ccno3)c2)cc(C(F)(F)F)c1,52.8%,,22.8%,4.74%,3.59%,,23500 nM (active),20900 nM (active),20900 nM (active),,inactive
Cc1cnc(NC(=O)Nc2cc(Br)c(C)cc2OC[C@@H]2CNCCO2)cn1,7.73%,,2.97%,20.9%,7.84%,,2350 nM (active),590 nM (active),833 nM (active),5.93%,inactive
O=C(CCCCCCC(=O)Nc1cccnc1)NO,7.37%,7.99%,4.47%,20.5%,10.1%,,2960 nM (active),,2640 nM (active),5.14%,
CN(C)CC[C@H](c1ccc(Cl)cc1)c1ccccn1,57%,36.2%,95.2%,120%,98.4%,inactive,inactive,,inactive,94.7%,
Cn1cc(-c2cnn3c(N)c(Br)c([C@H]4CCCNC4)nc23)cn1,10.3%,8.07%,,8.78%,14.4%,inactive,332 nM (active),,148 nM (active),7.85%,
COc1cc(OC)c(C=CS(=O)(=O)Cc2ccc(OC)c(NCC(=O)O)c2)c(OC)c1,82.7%,77.6%,68.2%,5.33%,8.09%,,93.5 nM (active),187 nM (active),235 nM (active),88.3%,inactive
CC(=O)NCC(=O)N1[C@H]2CC[C@H]1c1cc(Nc3ncc(C(F)(F)F)c(NC4CCC4)n3)ccc12,15.3%,,6.85%,2.71%,2.93%,,5260 nM (active),935 nM (active),83.3 nM (active),8.18%,inactive
CC(=O)O[C@@]12CO[C@H]1C[C@H](O)[C@@]1(C)C(=O)[C@H](O)C3=C(C)[C@@H](OC(=O)C(O)[C@@H](NC(=O)OC(C)(C)C)c4ccccc4)C[C@@](O)([C@@H](OC(=O)c4ccccc4)[C@@H]21)C3(C)C (stereo not given in full),18.8%,30.4%,4.16%,22.4%,8.89%,inactive,inactive,inactive,inactive,,
CCN1CCN(C(=O)N[C@H](C(=O)N[C@@H]2C(=O)N3C(C(=O)O)=C(CSc4nnnn4C)CS[C@@H]23)c2ccc(O)cc2)C(=O)C1=O,95.9% [at 9.64 µM],,90.1% [at 9.64 µM],149% [at 15.3 µM],113% [at 15.3 µM],,inactive,inactive,inactive,91.3% [at 9.64 µM],inactive
COc1cc2c(Nc3ccc(Cl)c(Cl)c3F)ncnc2cc1OCC1C[C@@H]2CN(C)C[C@H]2C1,7.75%,,7.13%,2.56%,2.8%,,14800 nM (active),,11800 nM (active),6.7%,inactive
CC(C)c1cnn2c(NCc3ccccc3)cc(NCCCCCCN)nc12,12.1%,11.2%,2.16%,4.58%,3.93%,,3720 nM (active),4690 nM (active),18700 nM (active),6.96%,inactive
Cn1cc(C=CC(=O)c2cccc(F)c2)cc1C=CC(=O)NO,90.9%,56.3%,,7.04%,4.87%,,23500 nM (active),18700 nM (active),16600 nM (active),69.1%,inactive
CC(C)NC[C@@H](C(=O)N1CCN(c2ncnc3c2[C@H](C)C[C@H]3O)CC1)c1ccc(Cl)cc1,64.9%,5.81%,2.94%,,1.88%,inactive,4690 nM (active),11800 nM (active),1660 nM (active),5.13%,inactive
C=C1C(=CC=C2CCC[C@]3(C)[C@@H]([C@H](C)CCCC(C)(C)O)CC[C@@H]23)C[C@@H](O)C[C@@H]1O,95.2%,22.4%,9.14%,,6.91%,inactive,2640 nM (active),2960 nM (active),5260 nM (active),,inactive

# From PubChem BioAssay (NCATS)
